High-throughput results from PubChem BioAssay.
NPR1 antag: antagonists of human natriuretic peptide receptor Npr1. HEK293 hNpr1 GloSensor cGMP, ANP-stimulated luminescence. Potency, µM (series often up to 46.3 µM), without a hit: at the highest dose activity change, negative = inhibition, usual class: inhibitors. 76,000 compounds, 1.6% hits. AID 1347048; calls by dose curve; note: nearly all actives have a fitted effect of over 60% in size
Target sequence (P16066 whole entry, looked up): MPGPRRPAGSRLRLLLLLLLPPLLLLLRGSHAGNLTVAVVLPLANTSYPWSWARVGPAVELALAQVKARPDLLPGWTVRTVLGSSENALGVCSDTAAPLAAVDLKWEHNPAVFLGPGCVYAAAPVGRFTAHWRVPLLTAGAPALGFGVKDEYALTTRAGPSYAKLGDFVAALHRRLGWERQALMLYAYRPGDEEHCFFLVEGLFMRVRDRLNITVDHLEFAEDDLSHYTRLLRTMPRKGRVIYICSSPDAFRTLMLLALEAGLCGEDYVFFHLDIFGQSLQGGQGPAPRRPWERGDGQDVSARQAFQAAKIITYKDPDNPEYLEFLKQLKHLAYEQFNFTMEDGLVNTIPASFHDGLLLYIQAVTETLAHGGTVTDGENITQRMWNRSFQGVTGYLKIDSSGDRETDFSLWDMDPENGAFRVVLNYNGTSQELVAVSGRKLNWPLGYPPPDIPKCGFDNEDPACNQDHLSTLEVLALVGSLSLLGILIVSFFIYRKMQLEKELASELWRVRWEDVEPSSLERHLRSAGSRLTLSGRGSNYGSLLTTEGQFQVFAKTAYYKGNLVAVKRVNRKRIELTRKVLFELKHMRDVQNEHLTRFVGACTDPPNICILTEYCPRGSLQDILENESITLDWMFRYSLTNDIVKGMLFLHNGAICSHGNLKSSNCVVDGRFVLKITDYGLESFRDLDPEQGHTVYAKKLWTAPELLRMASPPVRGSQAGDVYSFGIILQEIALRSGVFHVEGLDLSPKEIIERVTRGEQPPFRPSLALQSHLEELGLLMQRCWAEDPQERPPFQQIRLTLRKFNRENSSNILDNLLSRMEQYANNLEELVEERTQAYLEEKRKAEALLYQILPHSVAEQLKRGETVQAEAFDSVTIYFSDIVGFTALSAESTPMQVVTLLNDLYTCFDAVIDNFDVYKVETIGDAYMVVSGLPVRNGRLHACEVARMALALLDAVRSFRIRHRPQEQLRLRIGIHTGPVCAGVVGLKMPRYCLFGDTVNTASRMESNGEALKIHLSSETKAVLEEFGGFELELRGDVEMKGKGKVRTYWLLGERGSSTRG
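HEK293 cells stably expressing human Npr1 and cGMP GloSensor pGS-40F, loaded 2 h with 2% GloSensor reagent, given compound 30 min at room temperature. Luminescence read before and 20 min after 0.1 nM hNppA.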
SNCA viab count: cell viability loss counter-screen | AID 1671193 | Potency, µM (doses to about 57.1 µM), inactives show at the highest dose activity change, negative = cytotoxicity, most hits filed as cytotoxic | 150,000 compounds, 0.12% hits | HEK-293-SNCA-luc viability, GF-AFC fluorescence, 24 h;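 note: 0% = DMSO-treated cells and -100% = medium-only wells without cells; nearly all actives have a fitted effect of over 30% in size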
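HEK-293-SNCA-luc cells (1500/well) plated 24 h, then exposed 24 h to a dilution series; GF-AFC added 30 min at 37C, fluorescence 405/540 nm; normalised to medium-only and DMSO wells, Hill fit.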
NIH3T3 tox: NIH 3T3 cell cytotoxicity. Potency, µM (series often up to 96.7 µM), for inactives: at the highest dose activity change, negative = cytotoxicity, most hits filed as inhibitors. AID 1345082. 94,000 compounds, 4.3% hits. NIH 3T3 viability, CellTiter-Glo ATP luminescence, 48-72 h; note: nearly all actives have a fitted effect of over 55% in size
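Mouse fibroblast NIH 3T3 cells, 400 per well, received compound via pintool and were incubated for 48 or 72 hr prior to CellTiter-Glo ATP luminescence measurement.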
SNCA expr inh: reduces expression of the alpha-synuclein gene; HEK-293 SNCA-luciferase knock-in, luminescence, 24 h; Potency, µM (series often up to 57.2 µM), inactives show at the highest dose activity change, negative = inhibition, hits mostly inhibitors; 140,000 compounds, 0.17% hits;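 note: plate controls were DMSO cells for no effect and cell-free wells for full effect; nearly all actives have a fitted effect of over 45% in size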
HEK cytotox: kills HEK 293 cells; 94,000 compounds, 6.6% hits; Potency, µM (highest dose often 115 µM), inactives show top-dose activity change, negative = cytotoxicity, most hits filed as inhibitors; HEK 293 viability, ATP luminescence (CellTiter-Glo), 48-72 h; note: nearly all actives have a fitted effect of over 60% in size
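HEK 293 cells seeded at 250 cells/well were exposed to compound for 48 or 72 hr at 37 degree Celsius. Viability taken as ATP content by CellTiter-Glo luminescence.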
FLuc inh: blocks purified firefly luciferase enzyme activity; P08659; purified P. pyralis luciferase, luminescence, biochemical; Potency, µM (titrated, usually from 115 µM), hits mostly inhibitors; 76,000 compounds, 2.5% hits; AID 1347043; note: nearly all actives have a fitted effect of over 65% in size
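Luminescence read by CCD imaging after purified firefly luciferase (10nM final) was added to substrate buffer holding 10uM D-luciferin and 10uM ATP, pH 7.5, pre-dosed with compound.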
* = called active by the depositor; i = inactive; ? = inconclusive; nt = no result given; [ ] = remark or other dose. Most compounds without a hit are left out; they make up all but 7.4% or so of the library. Unless noted, calls come from the whole dose curve; as a rule, active = well fitted curve in the direction sought with a large enough effect; inconclusive = small, poorly fitted or top-dose-only effect, or another doubt; inactive = no such curve, though single readings can be large; an effect the other way counts as inactive or inconclusive. Unless noted, % is set by controls: 0 for no effect and ±100 for the full control effect; potency is the fitted concentration of half-maximal effect.

SMILES | NPR1 antag | SNCA viab count | NIH3T3 tox | SNCA expr inh | HEK cytotox | FLuc inh
O=C(Nc1ccc(Cl)cc1)N1CCN(c2nccc(Nc3ccccc3F)n2)CC1 | nt | 4%[12.5 µM] | ? | -16% | 28µM* | nt
O=C1Nc2ccc(-c3cccc(C(F)(F)F)c3)cc2C(=O)N2CCN(C(=O)NC3CCCCC3)C[C@H]12 | 1% | -28% | ? | ? | 35µM* | i
O=C(c1ccoc1)N1CCC(N2C[C@H](Oc3ccccc3)[C@@H]2c2ccncc2)CC1 | nt | -5% | -24% | 10% | -24% | nt
Cc1noc(-c2nc(-c3cccc(Cl)c3)no2)n1 | -4% | 0% | 1% | 80% | ? | ?
CC(C)(C)c1ccc(-c2cc(C[C@H]3CNCC[C@H]3CC(=O)N3CCC(Cc4ccccc4)CC3)no2)cc1 | 4% | 1% | -5% | -4% | -9% | i
CN1CCCCCC(O)c2cc(C(=O)N3CCN(c4ccc(F)cc4)CC3)ccc21 (stereo unspecified) | -27% | -22% | ? | -15% | 45µM* | i
CC(C)NC(=O)c1cnc2c(c1)N(C(=O)Cc1ccc(C(C)C)cc1)CCC2 | -18%[70.6 µM] | -5%[87.6 µM] | ? | 1%[87.6 µM] | ? | i
CC(C)CCN1CCCC2(C1)C(=NC1CCCC1)NC(=O)N2c1cccnc1 (stereo unspecified) | nt | 3% | 7.1µM* | -15% | ? | nt
COc1ccccc1Cn1c(=O)c(C(=O)N2CCN(C(=O)c3ccc(C)cc3)CC2)nc2cccnc21 | nt | -4% | ? | 5% | -15% | nt
Cc1nc(-c2cccc(Cl)c2)n(CC(=O)Nc2ccc(C(F)(F)F)cc2)c(=O)c1CCO | -22% | ? | 16µM* | ? | 32µM* | i
O=C(c1cccc(Cl)c1)N1CCC(C(=O)N2CCC(c3nc4ncccc4[nH]3)CC2)C1 (stereo unspecified) | nt | 6% | -8% | -20% | 4% | nt
CCOCCNC(=O)C1CCCN(c2nccc(Nc3ccc(C)cc3)n2)C1 (stereo unspecified) | nt | -7%[12.5 µM] | ? | 7% | ? | nt
CCCCc1cc(C[C@H]2CNCC[C@H]2CC(=O)NCc2cccnc2)no1 | 0%[70.6 µM] | 4%[87.6 µM] | i | -7%[87.6 µM] | -6%[172 µM] | i
CCCNC(=O)NC[C@@H]1C=C(C)[C@H](Cc2nc3ccc(OC)cc3[nH]2)C[C@H]1C(C)C | ? | 28µM* | 40µM* | ? | ? | i
O=C(Nc1ccccc1F)NC1CCN(CCn2nc3n(c2=O)CCCC3)C1 (stereo unspecified) | nt | nt | -2% | nt | -6% | nt
Cc1ncccc1C(=O)N1CCC(c2nn(C)c(=O)n2C2CCCC2)CC1 | nt | -5% | -12% | 11% | 1% | nt
O=C1NC(=NC2CCCCC2)C2(CCN(CC3CCCCC3)C2)N1c1cc(F)cc(F)c1 (stereo unspecified) | nt | -12% | 32µM* | ? | 32µM* | nt
COc1ccccc1-c1ccc(C(=O)N2CCC(NC(=O)NC3CCCC3)CC2)cc1 | nt | 5%[12.5 µM] | ? | -4% | ? | nt
CCn1cnnc1CC1CCCN(C(=O)NCc2ccccc2)C1 (stereo unspecified) | nt | ? | -13% | -6% | -2% | nt
CSc1cccc(NC(=O)c2ccc3c(c2)N(C)C2CCCCCN2C3=O)c1 (stereo unspecified) | -4% | 7%[12.5 µM] | 32µM* | -19% | 18µM* | ?
COCC1(O)CCOC2(CCN(C(=O)c3cccnc3)CC2)C1 (stereo unspecified) | nt | -3% | -5% | -28% | -3% | nt
O=C(NCc1cccc(Cl)c1)c1ccc2nnc(-c3cccc(C(F)(F)F)c3)n2c1 | nt | ? | 32µM* | ? | ? | nt
O=C1COc2ccc(OCc3cccnc3)nc2CN1Cc1ccccc1F | ? | -6%[87.6 µM] | ? | 7%[87.6 µM] | 89µM* | i
Cc1ccc(-c2cccc(CN3CCCC3C(=O)NCc3ccc(F)cc3F)c2)cc1Cl (stereo unspecified) | nt | nt | ? | nt | 45µM* | nt
COc1ccccc1CC(=O)N1CCN(c2cc(-c3cccs3)[nH]n2)CC1 | ? | -11% | ? | 13% | 40µM* | i
SMILES | NPR1 antag | SNCA viab count | NIH3T3 tox | SNCA expr inh | HEK cytotox | FLuc inh
COc1ccc(-c2cc(C(=O)NCc3cccc(C(F)(F)F)c3)c3cnn(C)c3n2)cc1 | nt | 1% | 32µM* | -3% | 35µM* | nt
CNC(=O)c1cc(C2CC2)nc2onc(C3CCCN3C(=O)NC(C)(C)c3ccccc3)c12 (stereo unspecified) | nt | nt | 2% | nt | i | nt
CCn1cc(S(=O)(=O)N2CC(c3nc(CCOc4cccc(C)c4)no3)C2)cn1 | nt | 1% | ? | -12% | ? | nt
Cn1ncc2c(C(=O)NC3CCC3)cc(-c3ccc(C(F)(F)F)cc3)nc21 | nt | nt | 35µM* | nt | 40µM* | nt
COc1ccc(-c2cc(C[C@H]3CNCC[C@H]3CC(=O)NCc3ccccc3OC)no2)cc1 | -6% | 4% | 71µM* | -28% | ? | i
CC(C)(C)c1ccc(-c2cc(C[C@H]3CNCC[C@H]3CC(=O)NCCN3CCOCC3)no2)cc1 | -2% | 5% | 50µM* | 12% | 40µM* | i
CC(C)C[C@@H]1N[C@H](C(=O)NC2CCCC2)Cc2cn(CC3CC3)c3cccc1c23 | 4%[70.6 µM] | -26%[87.6 µM] | 35µM* | ? | 45µM* | i
O=c1cc(N2CCOCC2)oc2c(-c3cccnc3)nccc12 | 6%[70.6 µM] | 6%[87.6 µM] | 79µM* | 8%[87.6 µM] | -9%[172 µM] | i
Cc1ccc(-c2cccc(CN3CCCC3C(=O)N3CCCC(C)C3)c2)cc1Cl (stereo unspecified) | nt | nt | 32µM* | nt | ? | nt
COc1ccc(-c2cc(-c3ccc4c(c3)C(=O)NC4)cn3cncc23)cc1 | -2%[70.6 µM] | ? | ? | -17%[87.6 µM] | ? | i
CC(C)NC(=O)N1CCN(c2nccc(Nc3ccccc3Cl)n2)CC1 | nt | 13% | 35µM* | -3% | ? | nt
CC(C)C(=O)N1CCOc2ccc(CN3CCCCCC3)cc2C1 | nt | -5% | -21% | 4% | ? | nt
O=C(NCc1cccc(Cl)c1)c1nc2cccnc2n(Cc2ccccc2)c1=O | nt | 0% | ? | -22% | ? | nt
CC(C)(C)c1ccc(-c2cc(C[C@H]3CNCC[C@H]3CC(=O)NCc3cccnc3)no2)cc1 | 7% | 11% | 20µM* | 32% | ? | i
